These results are taken from paper PMC12136788.

Numbering of substitutions follows the chain as printed. In all, about 24,000 sequences were measured (“enrichment r”: median about 0.99, highest 2% from about 3.7 on). Only a selection was taken, and the highest values are over-represented in it overall.

Sequences and labels used below:
B1: 160109231_160113639_413_CDS_ENSG00000112096_ENST00000546260|human|control|control (ssRNA)
RNA: GGGAGUUCUACAGUCCGACGAUCAACUUCAGUGCAGGCUGAAGAGCUAUCUGGGCUGUAACAUCUCCUGGAAAACUCGGAACCGGUACAAAUACGAAGCGAGUUCUCCUCCACGGAGAGGCCCGUCCGUAUGGGGCCUGGCUCCAACAGAGGAUUGAGCAUCA
B2: chr4:144460044:144460045:+_ENSG00000153147_ENST00000283131|hu_mus|hu_hu_hu_mus_False|28_78 (ssRNA)
RNA: GGGAGUUCUACAGUCCGACGAUCACGGUCCAUAGCCUGAAGAUCAACUUGCGGAUUCCAAUCAGAAUCAUAUAAAAUGACUACAUCAGCAGUUGCAAGAUUGAUGCCAAGACCACCAGCACGUGUGCUUAGCAUAAAUACAAACAACAGAGGAUUGAGCAUCA
B3: chr6:41756983:41756984:+_ENSG00000214736_ENST00000398881|hu_mus|FALSE|FALSE (ssRNA)
RNA: GGGAGUUCUACAGUCCGACGAUCAUCAAUGUCACUCAAGUUCCUGGCCAGCCAGACUCCCGCAGCAAAGAGUCCCAAAUUGAGGAUCAAGUUCCUCCGGAAGUCGUUUCGAUCGGUGGCGAAGCGGAAGACACCGCGGAGCCACAACAGAGGAUUGAGCAUCA
B4: 40918001_40923414_123_3pUTR_ENSMUSG00000028423_ENSMUST00000098143|mouse|control|control (ssRNA)
RNA: GGGAGUUCUACAGUCCGACGAUCAGCAGCAUCUGUAUUGAAUUUAAAAGUGCCUGAGACCGGAGGCGCCUCCGCCAUCCCGUGCCGCAGCACCUCAAGCGAGCCCCGCCACCGAGCGAAGGCUGUCACCUGGUCACGUGUCCCCAACAGAGGAUUGAGCAUCA
B5: chr7:140404665:140404666:+_ENSG00000090266_ENST00000247866|hu_hu|hu_hu_hu_mus_False|1_28 (ssRNA)
RNA: GGGAGUUCUACAGUCCGACGAUCUGCUCCUACUCGUCCAGAGAGUUUACAGUGUCAGUCCUCGUCAUCAGGAGGGAUUCCCAGUUCUUCAUCUGUCCACUGUGAAGGAUCAGGAUAUGAAAAGUGACCCAGCACAGCUUCUGACAACAGAGGAUUGAGCAUCA
B6: chr7:108137184:108137185:-_ENSG00000135241_ENST00000257694|hu_mus|motif|central (ssRNA)
RNA: GGGAGUUCUACAGUCCGACGAUCUCGAUAGAGUUCCUCACAUUCAUCCAGCGGCAUGUGAAACAAUCCCAGCAUAAAUGCGGAUAUGGCCCCUGUGCUUACUCCACAGAUGUAAUCAAAAAGCUGAUGAAUCGGCUUCUGAGUCAACAGAGGAUUGAGCAUCA
B7: chr13:9170561:9170562:+_ENSMUSG00000033499_ENSMUST00000091829|mus_mus|motif|central (ssRNA)
RNA: GGGAGUUCUACAGUCCGACGAUCCCAUCAGCCCCCAUCCAUCUGCUGGACACCCUACCAAUGCGCACUUGUAGACCAACGGUUAAAAAAAAAAAAAAAGGAAGUAGCAGAGUUCCCUUAAUUUAGAAAAACUCAUUAUAGCUUCAACAGAGGAUUGAGCAUCA
B8: chr2:43450610:43450611:-_ENSG00000152518_ENST00000282388|hu_mus|FALSE|FALSE (ssRNA)
RNA: GGGAGUUCUACAGUCCGACGAUCGUUAAAUAGUUUUUCAUAUUGAGUUGUGGUGCAGUGGUGCGGAUCAACUCAGAACAACUAAAAAUGAAGCACUUAUUUCCCAACAACUAUGAACUGAGCUCUGCCCAUAGCUUCCAGAGACAACAGAGGAUUGAGCAUCA
B9: chr13:9170561:9170562:+_ENSMUSG00000033499_ENSMUST00000091829|mus_hu|FALSE|FALSE (ssRNA)
RNA: GGGAGUUCUACAGUCCGACGAUCCACUGGCCCUCAUUCAUCUGCGGGGACGUUCUAGAGAUAUGCACUUACAGACCAGUUACUUAAAAAAAAAAAAAAAAAGCAGAGUUCCCUUAAUUUAGAAAAACUCACUAUAUAUAGCUUCAACAGAGGAUUGAGCAUCA
B10: chr18:67805652:67805653:+_ENSMUSG00000024537_ENSMUST00000025418|mus_hu|FALSE|FALSE (ssRNA)
RNA: GGGAGUUCUACAGUCCGACGAUCAUACUUAAUAAAAAUGGAUCUUAACUGUAGAGCCACCAGCUUUCUUGAAGGCAAUGAAUACACUUCAGCAUUUAUGCUAAGUUCUGUUGAAUUUCCUUCUGUGGUCGCAUAUGGAUUGUUCAACAGAGGAUUGAGCAUCA
B11: 48821072_48822033_622_CDS_ENSG00000108848_ENST00000240304|human|control|control (ssRNA)
RNA: GGGAGUUCUACAGUCCGACGAUCUGCAGCAAAGCUUUCAAUUGUCGACGUUGUGGACCUUAGCAGUUCUCUCUCUUCUUUUAAUUGCUCAACUAAUUUCAUCAUCCCCUGGGCUUCUUCUACUUUUCCUUCAGACCCUAAUUCCAACAGAGGAUUGAGCAUCA
B12: 30503004_30509812_319_CDS_ENSG00000126858_ENST00000394692|human|control|control (ssRNA)
RNA: GGGAGUUCUACAGUCCGACGAUCCAGAUCAGAUUUGUUCCCAACCAAUAUUAAAGGCAGCCUGCUGUCUUUGUCUGUUCUUUCAUUUAUGAGAGGAAUCCAUCGACUUGUUACCUUAUCAAUAGAAUGCUUGUUGUUAACGGCCAACAGAGGAUUGAGCAUCA
B13: chr1:32384726:32384727:-_ENSG00000184007_ENST00000602725|perfect_dup|FALSE|FALSE (ssRNA)
RNA: GGGAGUUCUACAGUCCGACGAUCAGGAGGAAAUCAAUAAAUCUUGAAAUGUUCCGCAGCAGAAAACAUUAAAAAGACCACUAAAAUGCCUAUUAUUGAUCACUAUUUUCUCUAUUCAACUUGCUUGUUCCUUAGGAAGCUUCUCAACAGAGGAUUGAGCAUCA
B14: chr13:9170561:9170562:+_ENSMUSG00000033499_ENSMUST00000091829|mus_mus|FALSE|FALSE (ssRNA)
RNA: B7 RNA with G80U, G81A

The target in the assay is T1, UNK ZnF1-3 (human, UniProt Q9C0B0 31-174).
T1 sequence: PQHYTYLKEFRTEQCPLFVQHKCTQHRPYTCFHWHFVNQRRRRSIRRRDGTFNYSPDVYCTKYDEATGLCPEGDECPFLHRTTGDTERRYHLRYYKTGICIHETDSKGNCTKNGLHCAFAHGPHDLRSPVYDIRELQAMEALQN
Put plainly: nsRBNS (natural sequence RNA bind-n-seq); RBNS binding buffer (assumed for nsRBNS): 25 mM Tris pH 7.5, 150 mM KCl, 3 mM MgCl2, 0.01% Triton X-100, 500 ug/ml BSA, 20 U/ml SUPERase-In, 4 C; UNK is unkempt and MSI1 is Musashi-1; names of the RNAs are library labels; protein concentration not given here; high values mean tight binding.
In turn, B1 returned a binding signal of 0.808 enrichment R. As for B2, the figure is 1.2 enrichment R; as for B3, 1.55 enrichment R; as for B4, 1.06 enrichment R. The result for B5 reads 1.15 enrichment R; that for B6, 1.13 enrichment R. Turning to B7, the binding signal was found to be 4.58 enrichment R. Molecule B8 came in with a binding signal of 1.32 enrichment R. As for B9, the figure is 6.5 enrichment R; as for B10, 1.04 enrichment R; as for B11, 0.686 enrichment R.

Molecule B12 came in with a binding signal of 0.92 enrichment R. For B13, the binding signal stood at 0.842 enrichment R. In turn, B14 yielded a binding signal of 5.05 enrichment R.
